Only some compounds are listed: those with a hit (about 3.2% of all), similar ones and a draw of the others.
NadD block – inhibitors of S. aureus NadD, primary screen, biochemical, colorimetric, uHTS; Nicotinate-nucleotide adenylyltransferase NadD (Staphylococcus aureus N315); purified NadD enzyme, colorimetric absorbance read-out; inhibition, % at 20 µM; 360,000 tested, 0.78% active; AID 602399, 2012; in the data active = inhibition above about 26%
rCAG binder-1 – binders of r(CAG) RNA repeats, primary screen, biochemical, fluorescence; r(CAG) RNA repeat, TO-PRO-1 dye displacement fluorescence; inhibition, % at 3 µM; 370,000 tested, 1.3% active; AID 651821, 2012;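 active = inhibition above the plate cutoff, the mean of all test compounds on that plate plus 3 SD, cut at about 35% in these data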;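 note: higher means more dye released from RNA so lower well fluorescence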
MsrA act – bovine MsrA enzyme activators, primary screen, biochemical, absorbance, HTS | activation, % at 10.6 µM | 360,000 tested, 0.3% active | purified bovine MsrA, absorbance read-out; in the data active = activation above about 7.5%
DAGLB inh – DAGLB lipase inhibitors, primary screen, biochemical, fluorescence, HTS | Diacylglycerol lipase-beta (Homo sapiens), Q8NCG7 | inhibition, % at 5.17 µM | 340,000 tested, 0.059% active | HEK293T DAGLB membrane lysate, EnzChek fluorogenic substrate; in the data active = inhibition above about 34%
Pemphigus Ab inh – inhibitors of pemphigus antibody binding to DSG3, primary screen, biochemical, bead-based, flow cytometry, scFv-GFP. 310,000 tested, 0.48% active. Desmoglein-3 (Homo sapiens), P32926. DSG3-coupled beads, scFv-anti-DSG3-GFP binding; active compounds read low. binding (percent of control), % at 10 µM;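 active = binding more than 3 SD below its plate's average and above zero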;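 note: hits lower antibody fragment binding to DSG3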
MsrA inh – bovine MsrA enzyme inhibitors, primary screen, biochemical, absorbance, HTS; Methionine sulfoxide reductase A (Bos taurus); purified bovine MsrA, absorbance read-out; inhibition, % at 15.5 µM; 360,000 tested, 0.75% active; AID 651718, 2012; in the data active = inhibition above about 4.5%
rCAG binder conf – small molecules binding CAG repeat RNA – biochemical, fluorescence, confirmation; shares compounds with rCAG binder-1; r(CAG) RNA repeat, TO-PRO-1 dye displacement fluorescence; inhibition, % at 3 µM; 4,300 tested, 70% active; AID 652065, 2013;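 active = inhibition above a per-plate cutoff, the mean inhibition of sample wells plus 3 SD, cut at about 35% in these data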;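 note: loss of TO-PRO-1 fluorescence as compound displaces dye from 1x1 AA loop RNA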
DNA CAG counter – displacement of TO-PRO-1 from CAG DNA duplex, counter-screen for rCAG RNA repeat binder project, biochemical, fluorescence, TO-PRO-1 dye, d(CAG) DNA oligo; shares compounds with rCAG binder-1; d(CAG) DNA oligo TO-PRO-1 dye displacement; inhibition, % at 3 µM; 4,300 tested, 94% active; AID 652068, 2013;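 active = inhibition above its plate's cutoff, the mean test-well inhibition plus 3 SD, cut at about 4.8% in these data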;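 note: hits displace the dye from DNA and so lower well fluorescence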
DNA CAG DR – inhibitors of DNA CAG/GTC TO-PRO-1 complex, dose response, counter-screen for rCAG RNA repeat binder project, biochemical, fluorescence, TO-PRO-1 dye | AID 686960, 2013 | 250 tested, 20% active | shares compounds with rCAG binder-1 | IC50, µM | DNA CAG/GTC duplex TO-PRO-1 dye displacement fluorescence; in the data active = IC50 below about 10 µM
dCAG DNA bind – TO-PRO-1 dye complex inhibitors on d(CAG) DNA, dose response, counter-screen, biochemical, fluorescence, late stage; shares compounds with rCAG binder-1; d(CAG) DNA duplex TO-PRO-1 dye displacement; IC50, µM; 30 tested, 80% active
rCAG binder-2 – molecules binding r(CAG) RNA repeats, late stage dose response, late-stage follow-up, biochemical, fluorescence, dose response, powder samples; shares compounds with rCAG binder-1; r(CAG) RNA TO-PRO-1 dye displacement; IC50, µM; 30 tested, 100% active
A number is an active result; - = inactive; . = not tested or not shown. Unless noted, the rule behind the calls is not given here.

SMILES	NadD block	rCAG binder-1	MsrA act	DAGLB inh	Pemphigus Ab inh	MsrA inh	rCAG binder conf	DNA CAG counter	others
O=C(O)c1[nH]c2ccc(Cl)cc2c1CC(=O)N1CCN(c2ccccc2)CC1	-	41.1	-	-	-	-	41.5	12.3
O=C(/C=C/c1ccccc1)CCN1CCCCC1	-	-	-	-	.	-	.	.
COc1ccc(N2C(=O)c3ccccc3NC(=O)C2C(=O)NCc2ccco2)cc1 (stereo unspecified)	.	-	.	.	.	-	.	.
CNC[C@@H]1OCc2cnnn2CCCC(=O)N([C@@H](C)CO)C[C@H]1C	.	-	.	.	.	-	.	.
Cc1[nH]c2ccccc2c1/C=N/NC(=O)c1cccc(S(=O)(=O)Nc2ccccc2Cl)c1	-	48	-	-	-	-	63	21
COc1cccc(/C=N/Nc2snc(SC)c2C#N)c1O	-	74.6	-	-	-	-	48.1	19.0
O=C(/C=C/c1cn(-c2ccccc2)nc1-c1ccccc1)Nc1ccc(C(=O)O)cc1	-	44	-	-	-	-	73	34	DNA CAG DR=7.7;dCAG DNA bind=-;rCAG binder-2=6.8
CCCC(=O)Nc1nc2ccc(OC)cc2s1	-	-	-	-	-	-	.	.
Nc1ccc2nc(CCCCCCCCc3nc4ccc(N)cc4[nH]3)[nH]c2c1	-	-	-	-	-	-	.	.
C=CCN(C(=O)[C@@H](C1CC1)[C@@H](O)c1ccc(Cl)cc1)c1ccccc1	.	-	.	.	.	.	.	.
CCOC(=O)N1CCN(C(=O)C[C@H]2C[C@@]3(C(=O)OC)C(=C[C@H](C(C)C)O[C@@H]3C3CC3)N(CCC3=CCCCC3)C2=O)CC1	.	-	.	.	.	.	.	.
CCOc1cc(/C=C2\SC(=N)N(c3nccs3)C2=O)ccc1OCCN1CCOCC1	-	38	-	-	-	-	37	11
O=C(N/N=C/c1ccccc1Br)c1cccc(S(=O)(=O)N2CCOCC2)c1	-	-	-	-	.	-	.	.
Fc1ccc(-c2n[nH]c(=S)n2N=Cc2ccc(OCc3ccccc3)cc2)cc1	.	66.8	.	.	.	.	46.7	16.7
O=c1c2cc3cc4c(cc3nc2ncn1CCc1ccccc1)OCO4	.	-	.	.	.	.	.	.
CCOC(=O)[C@@]12CCCC3=C1N(CCC3)C(=O)[C@H]2CC(=O)NCCCOC	.	-	.	.	.	.	.	.
O=C(COC(=O)c1ccc(Sc2ncn[nH]2)c([N+](=O)[O-])c1)Nc1ccc(Cl)c(Cl)c1	.	64.1	.	.	.	.	46.4	13.9
CC(C)S(=O)(=O)C1=NSC2=NC(=O)/C(=C\c3ccc(-c4cccc(C(=O)O)c4)o3)C(=N)N21	-	72.0	-	-	-	-	74.4	29.5	DNA CAG DR=-;dCAG DNA bind=1.25;rCAG binder-2=0.331
COc1ccc(S[C@]2(C(=O)N3CCOCC3)CC(=O)N(c3ccc(OC)cc3)[C@@H]2c2ccc(OC)cc2)cc1	.	-	.	.	.	.	.	.
COc1ccc(-c2ccc3c(c2)c(Sc2ccccc2)c(-c2ccccc2)n3C)cn1	-	-	-	.	.	-	.	.
O=C(O)c1cccc(S(=O)(=O)N2CCC(Cc3ccccc3)CC2)c1	-	-	-	-	-	-	.	.
O=C(CN(Cc1ccccc1)S(=O)(=O)c1ccc(Br)cc1)N/N=C/c1ccccc1C(=O)O	-	51.0	-	-	-	-	57.0	15.3
O=C1CS(=O)(=O)N(Cc2ccccc2F)c2ccc(Br)cc21	-	44	-	-	-	-	-	13
C/C(=N/Nc1ccc(C(=O)O)cc1)c1ccc2c(c1)Nc1ccccc1S2	-	45.1	-	-	-	-	81.0	40.9
Cn1c(/C(C#N)=C(\O)c2cc(Cl)sc2Cl)nc2ccccc21	-	-	-	-	-	-	.	.
SMILES	NadD block	rCAG binder-1	MsrA act	DAGLB inh	Pemphigus Ab inh	MsrA inh	rCAG binder conf	DNA CAG counter	others
O=C(O)c1ccc(N/N=C/c2ccc(-c3cc(Cl)ccc3Cl)o2)cc1	-	45	-	-	-	-	51	18
O=C(Nc1cc(C(F)(F)F)ccc1Cl)C(Sc1n[nH]c(=O)[nH]c1=O)c1ccccc1 (stereo unspecified)	-	-	-	-	-	-	.	.
CCCC[C@@H]1C=C(C(=O)O)[C@H](c2ccc(Cl)cc2)N1S(=O)(=O)c1ccc(C)cc1	-	58	-	-	-	-	54	20
N#Cc1c(-c2ccccc2)cc(-c2cccs2)nc1SCC(=O)O	-	49.7	-	-	-	-	40.7	17.0
O=C(C(=O)N1CCN(c2ccccc2F)CC1)c1ccccc1	.	-	.	.	.	-	.	.
COc1ccc(/C=N\Nc2ccccn2)c(OC)c1	-	-	-	-	-	-	.	.
CCC(NC(=O)c1ccc2c(ccn2Cc2cccc(-c3ccc(C(=O)O)cc3)c2)c1)c1ccccc1 (stereo unspecified)	.	77	.	.	.	.	77	35
Cc1ccccc1N/N=C/c1sc(=O)n(Cc2cccc(C(=O)O)c2)c1Cl	-	69	-	-	-	-	78	40
O=C(Cc1ccccc1)NNC(=S)Nc1ccccc1	-	-	-	.	-	-	.	.

From PubChem
